A selection: hits, their analogues and other compounds. The true share with any hit is near 21%.
TDP1 cell CPT – qHTS for Inhibitors of human tyrosyl-DNA phosphodiesterase 1 (TDP1): qHTS in cells in presence of CPT; 420,000 compounds, 12% hits; AID 686979, 2013; chicken DT40 Tdp1-/-;hTDP1 cells + 20 nM CPT, ATP luminescence, 48 h; Potency, µM (titrated, usually from 46.2 µM), inactives show at the highest dose activity change, negative = growth inhibition, usual class: inhibitors; further: potency means the concentration at half of the fitted maximal effect; nearly all actives have a fitted effect of over 55% in size
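Chicken DT40 Tdp1-/- cells stably complemented with human TDP1 were seeded at 400 cells/well in medium containing 20 nM camptothecin, exposed to pin-transferred compounds, and grown at 37 °C for at least 48 hr. Viability was read as ATP luminescence.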
RORg inh – qHTS for inhibitors of ROR gamma transcriptional activity; Nuclear receptor ROR-gamma (Mus musculus), P51450; 310,000 compounds, 5.4% hits; Potency, µM (doses to about 53.6 µM), without a hit: at the highest dose activity change, negative = inhibition, most hits filed as inhibitors; Drosophila S2 Gal4-RORgamma UAS-luciferase reporter, 20 h; further: potency means the concentration at half of the fitted maximal effect; nearly all actives have a fitted effect of over 60% in size
Target sequence (P51450 whole entry, looked up, the tested form may be a part): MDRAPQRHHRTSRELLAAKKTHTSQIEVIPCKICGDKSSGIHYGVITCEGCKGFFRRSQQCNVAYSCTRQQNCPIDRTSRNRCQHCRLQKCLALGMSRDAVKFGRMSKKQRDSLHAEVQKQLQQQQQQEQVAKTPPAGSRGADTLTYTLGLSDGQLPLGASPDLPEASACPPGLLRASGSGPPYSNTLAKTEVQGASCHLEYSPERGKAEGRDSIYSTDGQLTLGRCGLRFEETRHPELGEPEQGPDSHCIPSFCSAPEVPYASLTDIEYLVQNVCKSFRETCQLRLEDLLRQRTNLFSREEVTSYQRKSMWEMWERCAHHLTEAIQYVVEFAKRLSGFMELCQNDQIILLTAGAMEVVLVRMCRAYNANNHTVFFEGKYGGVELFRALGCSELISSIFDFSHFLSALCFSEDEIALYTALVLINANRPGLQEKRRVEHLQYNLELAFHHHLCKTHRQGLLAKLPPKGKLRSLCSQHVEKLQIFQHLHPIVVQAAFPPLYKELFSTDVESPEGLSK
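A Gal4/UAS one-hybrid system in insect cells: metallothionein-promoter Gal4–ROR gamma fusion plus Photinus luciferase reporter. Copper sulfate 700 uM final, 20 hr ambient incubation, luminescent detection after 10 min with reagent.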
VP16 counter – VP16 counterscreen qHTS for inhibitors of ROR gamma transcriptional activity; Drosophila S2 Gal4-VP16 UAS-luciferase, luminescence, 20 h; Potency, µM (doses to about 53.6 µM), without a hit: at the highest dose activity, negative = inhibition, usual class: inhibitors; 310,000 compounds, 3.5% hits;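 further: Gal4-VP16 expression switched on by copper sulfate through the metallothionein promoter; potency means the concentration at half of the fitted maximal effect; nearly all actives have a fitted effect of over 50% in size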
DT40 TDP1 no CPT – qHTS for Inhibitors of human tyrosyl-DNA phosphodiesterase 1 (TDP1): qHTS in cells in absence of CPT | DT40 Tdp1-/- hTDP1 cells, no CPT, ATP luminescence, 48 h | Potency, µM (doses to about 46.2 µM), inactives show top-dose activity change, negative = growth inhibition, actives largely listed as inhibitors | 420,000 compounds, 15% hits; further: potency means the concentration at half of the fitted maximal effect; nearly all actives have a fitted effect of over 55% in size
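Stably hTDP1-transfected Tdp1-null chicken DT40 cells were treated with library compounds minus camptothecin and grown for at least 48 hr at 37 °C, after which cellular ATP was quantified by luminescence.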
IL1B secr inh – qHTS for Inhibitors of Inflammasome Signaling: IL-1-beta AlphaLISA Primary Screen; THP-1 LPS/ATP IL-1B secretion, AlphaLISA, 16 h; hits give low values; 360,000 compounds, 4.7% hits; activity change, % at 57.5 µM; in the data active means activity change below about -50%; inconclusive means mostly about -30% to -49%
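THP-1 cells pretreated 1 hr with compounds (up to 57.5 uM final), then stimulated with LPS (250 ng/mL final) plus ATP (1.25 mM final); secreted IL-1B measured by AlphaLISA after 16 hr, decreased signal indicating inhibition.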
ELG1 repair inh – qHTS screen for small molecules that inhibit ELG1-dependent DNA repair in human embryonic kidney (HEK293T) cells expressing luciferase-tagged ELG1. HEK293T ELG1-luciferase reporter, luminescence, 16 h; DNA damage induced by 5-fluorouridine. Potency, µM (doses to about 46.1 µM), for inactives: top-dose activity change, negative = inhibition, usual class: inhibitors. 330,000 compounds, 2.3% hits; further: potency means the concentration at half of the fitted maximal effect; nearly all actives have a fitted effect of over 55% in size
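5-Fluorouridine DNA damage + compound/DMSO, 2,000 cells/well, 16 h, 37 °C/5% CO2. ONE-Glo, 30 min RT, luminescence. Readout = decrease in reporter signal.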
Starred values were filed as active, the others as inactive; ? = inconclusive; / = no result given; [ ] = another dose, or the depositor's remark. Unless noted, the call rests on the fitted dose curve; in most records, active means well fitted curve in the direction sought with a large enough effect; inconclusive means small, poorly fitted or top-dose-only effect, or another doubt; inactive means no such curve, though single readings can be large; an effect the other way counts as inactive or inconclusive. On the % scale 0 is the no-effect control and ±100 the full control effect.

SMILES	TDP1 cell CPT	RORg inh	VP16 counter	DT40 TDP1 no CPT	IL1B secr inh	ELG1 repair inh
Cc1nc2scc(C)n2c(=O)c1S(=O)(=O)N1CCN(c2ccc([N+](=O)[O-])cc2)CC1	-2%	5%	1%	8%	0	17%
COc1ccccc1NC(=O)c1c(-c2ccc(C)cc2)nnc2ccccc12	18µM*	/	/	?	/	/
COc1ccc(NC(=O)c2cccc(NS(=O)(=O)c3ccccc3)c2)cc1	2%	-12%[1.91 µM]	17%	-13%	16	-13%
CC(=N\Nc1ccc(Cl)cc1)/C(=N/O)C(=O)Nc1ccccc1	-9%	?	-5%	-20%	-16	?
Cc1csc(N2CCCC2c2nc3cc(Cl)c(N4CCCCC4)cc3n2CCOCCO)n1 (stereo unspecified)	?	/	/	6%	?	/
CC(C)c1ccc(N(C(=O)c2cc3ccccc3oc2=O)C2C=CS(=O)(=O)C2)cc1 (stereo unspecified)	?	24%	-4%	13µM*	-5	?
COc1cc(F)ccc1-c1csc(C(O)(c2ccccc2)C(F)(F)F)n1 (stereo unspecified)	23µM*	/	/	15µM*	?	/
COC(=O)Cc1[nH]nc2c1C(c1cc(OC)c(OC)c(OC)c1)C(C#N)=C(N)O2 (stereo unspecified)	13%	-21%	3%	5%	-3	11%
Cc1ccccc1CN1C(=O)C(O)(c2c[nH]c3ccccc23)c2cc(Cl)ccc21 (stereo unspecified)	16µM*	/	/	18µM*	/	/
C[C@@]12C(=O)N(c3ccc(Cl)cc3)C(=O)N1[C@@H]1c3ccccc3OC[C@@H]1[C@H]2c1ccccc1	?	/	/	?	7	-12%
CC1=NN(c2nc(-c3ccc(C)cc3)cs2)C(=O)C1N=Nc1ccc2ccccc2c1 (stereo unspecified)	?	-29%	5%[0.365 µM]	?	19	0%
CCCOc1ccc(C2C(=O)N(C3CCCCCC3)CC(=O)N2Cc2ccccc2OC)cc1OC (stereo unspecified)	26µM*	/	/	16µM*	/	/
COC(=O)C1CCN(S(=O)(=O)CCNC(=O)c2ccc3c(c2)OCO3)CC1	10%	/	/	-1%	-13	11%
CN(C)CCN1C(=O)c2ccccc2C1=O	0%	/	/	-12%	45	?
O=C(NCC(c1cccnc1)N1CCN(Cc2ccccc2)CC1)C(=O)Nc1cccc(F)c1 (stereo unspecified)	26µM*	/	/	23µM*	/	/
O=C(NN=C1CCCCCC1)c1ccncc1	-1%	-17%	4%	13%	41	2%
CN1C(C(=O)NCC2CC2)CC2Cn3c(nc4cc(Cl)c(Cl)cc43)C21 (stereo unspecified)	-17%	19%	0%	-18%	6	5%
Cc1ccc(NC(=O)CCCc2nc3ccccc3s2)c(O)c1	-22%	18%	6%	-16%	95	1%
CCSC1=N/C(=C\c2ccc(OC)cc2)C(=O)N1	-2%	-3%	-9%	?	-26	-3%
COc1ccccc1C(=O)NCCC(=O)N1CC(C)OC(C)C1 (stereo unspecified)	-6%	/	/	-21%	5	/
Nc1ccn([C@@H]2O[C@H](CO)[C@@H](O)[C@@H]2O)c(=O)n1	0.12µM*	-13%	-12%	0.16µM*	61	-1%
COc1ccc(/C=C2\SC(=O)N(CC(=O)Nc3cccc(C)c3)C2=O)cc1O	14%	?	18µM*	?	?	5%
CN(CC1CCCO1)S(=O)(=O)c1ccc(C(=O)Nc2ccc3c(c2)OCO3)cc1 (stereo unspecified)	?	27%	6%	?	11	12µM*
O=C(Nc1cccc(C(F)(F)F)c1)C1CC(=O)N(CCc2ccccc2)C1 (stereo unspecified)	?	/	/	?	-17	4%
CCCNC(=O)C1(C)CCN(C(=O)c2c(F)ccc(C)c2F)C1 (stereo unspecified)	3%	/	/	2%	-14	/
SMILES	TDP1 cell CPT	RORg inh	VP16 counter	DT40 TDP1 no CPT	IL1B secr inh	ELG1 repair inh
CCOC(=O)c1cnc(SCC(=O)Nc2cc(OC)cc(OC)c2)nc1N	8.2µM*	17%	-5%	8.2µM*	36	-15%
COc1ccccc1/C(O)=C(\C#N)c1nc2ccccc2[nH]1	8%	1.4µM*	-7%	-28%	20	3%
COc1ccc(N(CCCN2C(=O)c3cccc4cccc(c34)C2=O)C(=O)c2cccc(OC)c2)cc1	13µM*	-3%	3%	10µM*	-11	18µM*
Cn1cnnc1SCC(=O)N1c2ccccc2-c2c(ssc2=S)C1(C)C	/	0%	-8%	/	/	-1%
O=C(Cn1cc(COc2ccc(Br)cc2[N+](=O)[O-])nn1)c1ccc(O)cc1	?	/	/	2%	-5	/
COc1cccc(/C=N/NC(=S)Nc2cccc(C(=O)O)c2)c1O	?	?	-22%	-27%	34	?
Cc1c(Br)cccc1NC(=O)C1(C)CCN1Cc1ccccc1OC(F)F (stereo unspecified)	26µM*	/	/	?	-2	/
C=CCN(c1ccccc1)S(=O)(=O)c1cccc(C(=O)NCC(c2cccs2)N2CCOCC2)c1 (stereo unspecified)	13µM*	/	/	7.3µM*	0	?
CCCCc1ccc(NC(=O)c2cc3c(=O)n4ccccc4nc3s2)cc1	-19%	/	/	-14%	/	/
CC(C)C[C@H](NC(=O)c1nc[nH]c1C(=O)NCCCCCNC(=O)OC(C)(C)C)C(=O)OCc1ccccc1	?	13µM*	6.3µM*	?	22	0%
CCOCC(=O)Nc1ccc(-c2cn3cccnc3n2)cc1	15µM*	9%	-6%	-27%	25	30%
Cc1ccc(NC(=S)/N=C(\N)Nc2nc(C)c3ccccc3n2)cc1C	?	1µM*	1µM*	?	19	?
O=C(NCC1CCN(c2ccc(S(=O)(=O)N3CCOCC3)cc2)CC1)Nc1ccccc1F	?	6%	-16%	21µM*	-12	-21%
O=C(c1ccccc1)N1CCc2cc(CNS(=O)(=O)c3ccccc3Cl)ccc21	1.3µM*	/	/	0.92µM*	/	/
COc1ccc([C@H]2CC(=O)C=C(c3ccnc4ccc(Cl)cc34)C2)cc1	8.2µM*	/	/	9.2µM*	-12	-28%
O=C(/C=C/[C@H]1O[C@@H](n2ccc(=O)[nH]c2=O)[C@H](O)[C@@H]1O)NCCc1c[nH]c2ccccc12	1%	/	/	28%	6	/
